Where “and” joins values, the source holds several entries; their conditions need not be identical. Equal values may be shown once. Calls of active or inactive are those of the source. The rule behind the calls is not given here.
Assay: compound-DNA interaction, EtBr readout – biochemical, fluorescence, ethidium bromide, artefact control for HCV NS3 helicase inhibitor project, late-stage follow-up (AID 623972)
Details: DNA binding, ethidium bromide displacement fluorescence
For `CN1CCN(Cc2cc(CN3CCN(C)CC3)c(O)c(=O)c(CN3CCN(C)CC3)c2)CC1`, the IC50 was 31 µM (active).
For `Cc1cc2sc(-c3ccc(N)cc3)nc2cc1S(=O)(=O)O`, the IC50 was > 100 µM (inactive).
With `Cc1cc(C(O)(c2ccc(Nc3ccccc3)cc2)c2ccc(Nc3ccc(S(=O)(=O)O)cc3)cc2)ccc1N` (stereo not drawn) the IC50 was 4 µM (active).
In the case of `CCN(CC)c1ccc(-c2nc3ccc(-c4nc5ccc(C)c(S(=O)(=O)O)c5s4)cc3s2)cc1`, the IC50 is reported as > 100 µM (inactive).
With `COc1cccc2c(=O)c3cc(Cl)cc(C(=O)Nc4cc(Cl)ccn4)c3[nH]c12` the IC50 was > 100 µM (inactive).
In the case of `Cc1ccc2nc(-c3ccc4nc(-c5ccc(N)cc5)sc4c3)sc2c1S(=O)(=O)O`, the IC50 is reported as > 100 µM (inactive).
With `Cc1ccc2nc(-c3ccc4nc(-c5ccc6nc(-c7ccc(N)cc7)sc6c5)sc4c3)sc2c1S(=O)(=O)O` the IC50 was 55 µM (active).
In the case of `Cc1ccc2nc(-c3ccc4nc(-c5ccc6nc(-c7ccc(N)cc7)sc6c5)sc4c3)sc2c1S(=O)(=O)O` (tested in a mixture with another compound), the IC50 is reported as 73 µM (active).
With `CCN(CC)c1ccc(-c2nc3ccc(C)c(S(=O)(=O)O)c3s2)cc1` the IC50 was > 100 µM (inactive).
For `Cc1cc2sc(-c3ccc4nc(-c5ccc(N)cc5)sc4c3)nc2cc1S(=O)(=O)O`, the IC50 was > 100 µM (inactive).
In the case of `Cc1ccc2nc(-c3ccc(N)cc3)sc2c1S(=O)(=O)O`, the IC50 is reported as > 100 µM (inactive).
For `Cc1ccc2nc(-c3ccc4nc(-c5ccc6nc(-c7ccc8nc(-c9ccc(N)cc9)sc8c7)sc6c5)sc4c3)sc2c1S(=O)(=O)O`, the IC50 was 15 µM (active) and 76 µM (active).
In the case of `CCOc1ccc2c(NNC(=O)c3cnccn3)c3c(nc2c1)CCCC3`, the IC50 is reported as > 100 µM (inactive).

Source: PubChem BioAssay AID623972 (The Scripps Research Institute Molecular Screening Center, 2012)
